# Gli-Sufu antag = Gli-Sufu pathway antagonism. Sufu-KO-LIGHT fibroblasts, Gli luciferase reporter luminescence. inhibition, % at 5 µM. hit rate 0.74% among 340,000. AID 588413;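 active = inhibition above about 55%, limit read from the data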;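 also: 0% = DMSO-treated cells and 100% = wells with medium but no cells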
# PAX8 inh HTS = inhibitors of PAX8 transcriptional activity in RMG-I cells; RMG-I TPO-luciferase reporter, SteadyGlo, 24 h; inhibition, % at 12.6 µM; hit rate 1.2% among 360,000; AID 652154;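 active = mean replicate inhibition at least 60% with every replicate also reaching 60%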;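 also: luciferase light reporting Pax8 driven TPO promoter activity; plate controls were median of neutral control wells for no effect and mitoxantrone controls for full effect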
# Mdm2-MdmX inh = disrupts the human Mdm2-MdmX interaction. O15151+Q00987. SaOS-2 split-luciferase Mdm2/MdmX complementation, luminescence. hit rate 3% among 330,000. inhibition, % at 8 µM;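 active = inhibition of at least 50% at 8 µM in the primary screen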
# Target sequence (O15151 whole entry, looked up): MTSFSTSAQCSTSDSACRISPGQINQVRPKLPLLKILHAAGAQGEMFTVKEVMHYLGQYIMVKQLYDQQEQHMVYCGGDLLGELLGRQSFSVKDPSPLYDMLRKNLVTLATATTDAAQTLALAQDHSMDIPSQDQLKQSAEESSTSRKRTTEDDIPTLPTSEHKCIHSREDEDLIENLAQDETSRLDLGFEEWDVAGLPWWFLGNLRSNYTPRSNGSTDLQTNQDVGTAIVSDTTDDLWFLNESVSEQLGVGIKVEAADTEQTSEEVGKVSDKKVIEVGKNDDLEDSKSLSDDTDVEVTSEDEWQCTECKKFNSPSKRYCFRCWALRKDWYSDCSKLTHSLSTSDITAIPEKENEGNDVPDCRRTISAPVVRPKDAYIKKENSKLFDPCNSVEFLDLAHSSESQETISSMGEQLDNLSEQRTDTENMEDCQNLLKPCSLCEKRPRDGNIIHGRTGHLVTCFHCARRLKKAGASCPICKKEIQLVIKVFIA
# Target sequence (Q00987 whole entry, looked up): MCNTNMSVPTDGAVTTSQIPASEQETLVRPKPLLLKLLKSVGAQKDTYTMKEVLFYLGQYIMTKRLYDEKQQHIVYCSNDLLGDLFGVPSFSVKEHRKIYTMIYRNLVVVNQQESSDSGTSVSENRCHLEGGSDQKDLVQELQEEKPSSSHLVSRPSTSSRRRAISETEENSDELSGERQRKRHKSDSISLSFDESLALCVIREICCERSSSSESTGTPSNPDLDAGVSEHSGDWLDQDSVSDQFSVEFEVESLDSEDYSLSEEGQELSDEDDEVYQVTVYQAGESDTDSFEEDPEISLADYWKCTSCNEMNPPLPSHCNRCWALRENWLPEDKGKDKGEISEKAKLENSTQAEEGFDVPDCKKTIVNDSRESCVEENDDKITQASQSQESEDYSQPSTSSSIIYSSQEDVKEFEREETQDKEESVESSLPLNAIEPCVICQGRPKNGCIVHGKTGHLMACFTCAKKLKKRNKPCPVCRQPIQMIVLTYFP
# Beta cell apopt = blocks beta cell apoptosis; INS-1E cytokine-induced death, ATP luminescence, 48 h; percent of positive-control rescue, neutral wells zero; protection from apoptosis, % (no concentration beside the values); hit rate 0.8% among 300,000; AID 435005;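 active = Every replicate reaches about 75%, or at least half do and their mean reaches it too, limit read from the data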;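 also: 0% = cytokine-treated negative control wells and 100% = positive control rescue; higher means more ATP so stronger rescue from cytokine killing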
# CSC inhib = cancer stem cell inhibition. cancer stem cell-like cells viability, luminescence. inhibition, % at 7.5 µM. hit rate 1.1% among 300,000. AID 2717; in the data active = inhibition above about 75%; tested in HMLE shEcad cells
# Shn3 3UTR inh = inhibitors of Schnurri-3 3'UTR reporter in osteoblasts | Clone20 osteoblast Shn3 3'UTR firefly luciferase, 24 h | inhibition, % at 12.5 µM | hit rate 0.52% among 360,000 | AID 588674;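 active = mean inhibition of at least 75% with every replicate also reaching 75%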;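 also: 0% = median of neutral control wells and 100% = pilot-screen positive control compound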
# Mdm2 MdmX conf = confirmation of human Mdm2/MdmX interaction inhibitors. inhibition, % at 8 µM. Mdm2-MdmX binding, luminescent assay. AID 489028. hit rate 55% among 10,000. shares compounds with Mdm2-MdmX inh; in the data active = inhibition above about 40%
# Full FLuc ctr = full-length luciferase inhibition in Mdm2/MdmX counter-screen | AID 504607 | inhibition, % at 8 µM | SaOS-2 full-length luciferase counterscreen, luminescence | shares compounds with Mdm2-MdmX inh | hit rate 77% among 6,200;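 active = mean inhibition at 8 µM reaching about 37%, which flags the compound as non-specific, limit read from the data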;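 also: p53-null SaOS-2 cells with luciferase driven by a doxycycline-inducible promoter; compound on cells about two nights before reading with doxycycline added after day one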
# An asterisk follows results filed as active; . = not tested or not shown. Only some compounds are listed: those with a hit (about 4% of all), similar ones and a draw of the others.
SMILES,Gli-Sufu antag,PAX8 inh HTS,Mdm2-MdmX inh,Beta cell apopt,CSC inhib,Shn3 3UTR inh,Mdm2 MdmX conf,Full FLuc ctr
CCOC(=O)C(Cc1ccc(NC(=O)/C(=C/c2ccccc2)NC(=O)c2ccccc2)cc1)N1C(=O)c2ccccc2C1=O (stereo unspecified),7,11,52*,-2,0,0,19,.
O=C(C[C@H]1C=C[C@H](NC(=O)C2CCC2)[C@@H](CO)O1)NCCCN1CCOCC1,.,-3,.,.,.,.,.,.
CC=Cc1ccc2n(c1=O)C[C@@H]1[C@@H](CO)[C@H](C(=O)NCC(F)(F)F)[C@H]2N1C(=O)C1CCCCC1 (mixture of isomers),.,-3,.,.,.,.,.,.
COc1ccc2nc(N/C(N)=N/C(=S)Nc3ccc(C)c(C)c3)nc(C)c2c1,.,.,56*,3,31,.,53*,56*
O=P(CCCCCCCCCP(=O)(c1ccccc1)c1ccccc1)(c1ccccc1)c1ccccc1,17,80*,66*,.,38,88*,30,.
O=C1C(c2ccnc3ccccc23)=C(O)c2ccccc21,-6,.,52*,7,-7,72,-25,.
CCOC(=O)C(=Cc1ccc(OCc2ccc([N+](=O)[O-])cc2)c(OC)c1)C(=O)OCC,-27,.,99*,6,116*,84,34,.
Oc1ccc(NC(=S)N=Nc2c(O)[nH]c3ccc(Br)cc23)cc1,5,37,70*,.,.,-3,74*,42*
CCOC(=O)c1c(C)oc2c1C(=O)c1ccccc1C2=O,-4,-41,54*,84*,85*,20,25,.
COc1cccc(CNc2ncc(C(=O)Nc3cc(OC)c(OC)c(OC)c3)c(C)n2)c1,-6,33,55*,-2,35,17,57*,48*
Oc1ccc(CCNc2c3ccccc3nc3ccccc23)cc1O,23,-71,64*,-6,76*,-21,51*,76*
COc1ccc(OC)c(Nc2nc(-c3cccc([N+](=O)[O-])c3)nc3ccccc23)c1,14,13,60*,-9,8,24,-5,.
Cc1cccc(N2CCN(C(=O)c3cccc(N4CCCC4=O)c3)C(C)C2)c1 (stereo unspecified),6,27,55*,7,-4,8,60*,50*
Cc1cc(N2CCN(c3ccccc3)CC2)nc(NCc2ccccc2)n1,16,-3,76*,36,-14,10,33,.
CCc1nc(Nc2ccc(O)cc2)c2oc3ccccc3c2n1,17,-8,51*,6,21,-10,2,.
COc1ccc(CNCCC(c2ccc(F)cc2)c2ccc(OC)cc2)cc1 (stereo unspecified),24,19,66*,6,26,47,43*,82*
Cc1nc2ncccn2c1-c1csc(Nc2cccc(C(=O)O)c2)n1,8,-13,5,0,2,-14,.,.
O=C(Nc1ccc(F)cc1)N1CCCCN2[C@H](C1)[C@@H](c1ccc(-c3cccc(F)c3)cc1)[C@@H]2CO,.,2,.,.,.,.,.,.
C[C@@H]1CN([C@H](C)CO)C(=O)c2cc(NC(=O)Nc3ccccc3)ccc2O[C@@H](C)CCCCO[C@@H]1CN(C)C(=O)Cc1ccccc1,.,-3,.,.,.,.,.,.
O=C(Nc1cccc(-c2nc3ccccc3o2)c1)c1ccc(N2C(=O)C3C4C=CC(C4)C3C2=O)cc1 (stereo unspecified),-3,.,59*,4,-2,26,21,.
COc1cccc(C(=O)NCC2(c3ccccc3)CCCC2)c1,20,-1,13,5,4,4,.,.
O=C(O)c1cccc(COc2ccc(CO)cc2Cl)c1,-141,.,90*,-6,48,89*,88*,5
O=C(COC(=O)c1ccc(Br)cc1)NCc1ccccc1,1,-90,2,-4,-7,-10,.,.
CCOC(=O)c1cc(CC)sc1NC(=O)c1ccc2c(c1)OCCO2,2,.,-14,-3,.,-18,.,.
COCCNC(=O)C[C@H]1CC[C@@H]2[C@H](COC[C@@H](O)CN2C(=O)Nc2ccc3c(c2)OCO3)O1,.,-2,.,.,.,.,.,.
SMILES,Gli-Sufu antag,PAX8 inh HTS,Mdm2-MdmX inh,Beta cell apopt,CSC inhib,Shn3 3UTR inh,Mdm2 MdmX conf,Full FLuc ctr
COc1ccc(-c2ccc([C@@H]3[C@@H](C#N)N[C@@H]3CO)cc2)cc1,.,-20,.,.,.,.,.,.
C[C@H](CO)N1C[C@H](C)[C@@H](CN(C)Cc2ccc(C(F)(F)F)cc2)Oc2ccc(NC(=O)Nc3ccc(C(F)(F)F)cc3)cc2CC1=O,.,57,.,.,.,.,.,.
CCNC(=S)N/N=C1\C(=O)c2cccc3cccc1c23,16,.,24,10,-5,9,.,.
Oc1c(C(c2ccccn2)N2CCCCC2)cc(Cl)c2cccnc12 (stereo unspecified),0,77*,65*,26,70,20,46*,43*
Cn1c(CSCc2ccccc2Cl)n[nH]c1=S,1,-4,-24,-3,-8,-8,.,.
C[C@H]1CN([C@@H](C)CO)C(=O)Cc2cc(NC(=O)Cc3cn(C)c4ccccc34)ccc2O[C@H]1CN(C)Cc1ccc(Oc2ccccc2)cc1,.,22,.,.,.,.,.,.
Cc1cccc(-n2ncc3c(=O)[nH]c(SCC(=O)NCCC4=CCCCC4)nc32)c1,10,-6,90*,-3,.,-3,5,.
Cn1c(CNc2ccc(Cl)cc2)nc2ccccc21,-72,.,-29,-11,58,-83,.,.
C[C@H]1CCCCO[C@@H](CN(C)Cc2ccc3c(c2)OCO3)[C@@H](C)CN([C@@H](C)CO)C(=O)c2cc(NC(=O)Nc3ccc(C(F)(F)F)cc3)ccc2O1,.,-18,.,.,.,.,.,.
COc1ccc(/C=N/Nc2ncnc3c2[nH]c2ccc(C)cc23)c(OC)c1OC,6,37,77*,54,2,0,53*,10
COCCOC(=O)c1[nH]c2c(c1C)C(=O)CC(c1ccc(F)cc1)C2 (stereo unspecified),-8,37,33,8,50,41,.,.
N/C(=N\NC(=O)c1cccs1)c1cc2ccccc2oc1=O,-10,12,3,-1,-10,-5,.,.
COc1ccc(C2CC(c3ccccc3)=NN2C(=O)c2ccc(F)cc2)cc1 (stereo unspecified),7,7,-12,0,3,14,.,.
COc1ccc2[nH]c(C(=O)N/N=C/c3ccc(OC)c(O)c3)cc2c1,26,35,56*,38,48,-6,53*,67*
COc1ccccc1S(=O)(=O)N[C@H]1CC[C@H](CCNC(=O)C2CCC2)O[C@@H]1CO,.,-8,.,.,.,.,.,.
CCN1CCN(c2cc(C)c3cc(NC(=S)NCCN(C)C)ccc3n2)CC1,15,-25,-12,-5,-5,4,.,.

# Compound activity from PubChem BioAssay.
